Results taken from PubChem BioAssay (NCI).
Where “and” joins values, the source holds several entries; their conditions need not be identical. Equal entries are not always repeated. This is part of a sample that, as a whole, favours compounds with a hit. Of some 83,000 tested, about 20% had one in any assay.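 Compound tested at a single concentration for 48 hours in 96-well plates; a percent growth value below 10 was scored as active.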 Values without a mark were called inactive. Calls of active or inactive are those of the source.

Tested on: MDA-MB-468 breast
Assay: NCI-60 one-dose screen, 48 h (100 = growth as untreated, 0 = no growth, -100 = all killed)
Settings: 10 µM unless noted

Q: How did the growth turn out when `COc1ccc(CN2c3ccccc3Oc3ccccc32)cc1F` was run?
A: 44.3%

Q: With `CCN(CC)CCOc1ccc(/C(=C(\C)Cc2ccc(OC)cc2)c2ccc(O)cc2)cc1` as the molecule, how does the growth read?
A: -18.7% (active)

Q: How did the growth turn out when `O=C(Nc1ccc(-n2ccc3c(NC(=O)c4ccccc4)nccc32)cc1)Nc1cccc(C(F)(F)F)c1` was run?
A: 15.5%

Q: With `COc1ccc2c(c1)Oc1nc(N)c(C#N)c(N)c1C2Sc1ccc(SC)cc1` (centres undefined) as the molecule, how does the growth read?
A: -40.8% (active)

Q: With `NC(=S)NN=C1CCC(C2CCCCC2)CC1` (centres undefined) as the molecule, how does the growth read?
A: 50.9% and 46.9%

Q: Which growth does the source give for `c1ccc(Nc2nc(Nc3ccccc3)nc(Nc3ccccc3)n2)cc1` here?
A: 93.8%

Q: How did the growth turn out when `O=C(COc1ccc(C2SCC(=O)N2c2ccccc2)cc1)c1ccccc1` (centres undefined) was run?
A: 85.3%

Q: How did the growth turn out when `O=C1c2c(c3c4cccnc4[nH]c3c3ccc4ccccc4c23)C(=O)N1O` was run?
A: 45.5%

Q: For `COc1ccc2c(c1)CC=C1[C@@H]2CC[C@]2(C)C(=O)/C(=N/O)C[C@@H]12`, which growth is on record?
A: 63.2%

Q: How did the growth turn out when `COc1ccc2[nH]c(O)c(/C=c3/cc4c(c(-c5ccc(F)cc5)n3)=Nc3ccccc3-4)c2c1` was run?
A: 67.4%

Q: With `Cc1cc(Nc2nc(SCc3ccc(C(=O)Nc4ccc(F)cc4N)cc3)nn3cccc23)n[nH]1` as the molecule, how does the growth read?
A: 47.7%

Q: How did the growth turn out when `Cc1[nH]n(-c2cccc(Cl)c2)c(=O)c1/C=C1\C=Nc2ccc(Br)cc21` was run?
A: 35.7%

Q: For `CC1(C)C2CC=C(/C=N/NC(=O)C3CCC(=O)N3)C1C2` (centres undefined), which growth is on record?
A: 114%

Q: With `Cn1c2ccccc2c2nn(C(=O)c3ccccc3)c(=O)nc21` as the molecule, how does the growth read?
A: 107%
